According to PubChem BioAssay (NCI):
About 79,000 compounds went through this panel and 15% of them were active in at least one assay; those are over-represented in the sample as a whole. Values without a mark were called inactive. Calls of active or inactive are those of the source. Cut-off read from the data, not from the text of the source: active = growth inhibition above about 70%; inactive = the rest.

Assays:
[1] = NCI Yeast Anticancer Drug Screen. Data for the rad50 strain (AID 155);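 note: 0% = growth of vehicle-only cultures of the same strain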; details: S. cerevisiae rad50 strain growth inhibition; at 50.0 µM; stronger effect = higher value
Outline: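 Readout: growth inhibition relative to vehicle-treated cultures. Compound exposure was carried out in a genetically defined yeast strain deficient in DNA damage repair.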

[2] = NCI Yeast Anticancer Drug Screen. Data for the mec2-1 strain (AID 157); details: S. cerevisiae mec2-1 strain, at 50.0 µM, stronger effect = higher value
Outline: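 mec2-1 yeast strain, carrying an alteration in DNA damage repair or cell cycle control, was exposed to compounds; growth inhibition was measured relative to vehicle-treated controls.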

[3] = NCI Yeast Anticancer Drug Screen. Data for the sgs1 mgt1 strain (AID 161);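 note: 0% = growth of cultures given vehicle only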; details: S. cerevisiae sgs1 mgt1 strain, at 50.0 µM, stronger effect = higher value
Outline: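 Compounds are added to genetically altered yeast, and growth is compared with cultures given vehicle alone to give percent inhibition.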

[4] = NCI Yeast Anticancer Drug Screen. Data for the cln2 rad14 strain (AID 165);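 note: 0% = growth equal to vehicle treated cultures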; details: S. cerevisiae cln2 rad14 strain, at 50.0 µM, stronger effect = higher value
Outline: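 Yeast carrying cln2 and rad14 alterations (cell cycle control and DNA damage repair) were exposed to compounds. Growth inhibition was measured against vehicle-treated controls.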

[5] = NCI Yeast Anticancer Drug Screen. Data for the bub3 strain (AID 167); details: S. cerevisiae bub3 mutant strain, at 50.0 µM, stronger effect = higher value
Outline: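 Readout: yeast growth inhibition, expressed relative to vehicle-only wells. The test organism is a mutant strain from a panel with lesions in DNA repair or checkpoint genes.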

[6] = NCI Yeast Anticancer Drug Screen. Data for the mlh1 rad18 strain (AID 175); details: S. cerevisiae mlh1 rad18 strain growth inhibition; at 50.0 µM; stronger effect = higher value
Outline: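 Growth inhibition of the yeast strain was measured after compound exposure and expressed relative to vehicle-treated controls. The strain carries defined defects in DNA damage repair.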

Compound	growth inhibition [1]	growth inhibition [2]	growth inhibition [3]	growth inhibition [4]	growth inhibition [5]	growth inhibition [6]
N/C(=N/N=C/C1CCCCC1)NO	0.95%	-9.25%	-24.1%	3.4%	-13.9%	13.6%
CC12CC3CC(O)(C1)CC(O)(C3)C2	7.25%	-11.1%	-1.45%	22.2%	-8.3%	4.15%
CC(=O)Nc1ccc(O)c(C(=O)O)c1	-8.6%	7.3%	-8.55%	-6%	24.1%	-24.4%
COc1ccccc1CO	0.85%	-13.8%	3.85%	13.7%	13.8%	-1.15%
CC(=O)Nc1cc(Cl)ccc1C	39.7%	29.9%	26.3%	16.1%	5.95%	24.1%
CS(=O)(=O)OCC(Cc1ccccc1)N1C(=O)c2ccccc2C1=O (configuration not stated)	1.3%	4.05%	17.9%	12.2%	26.9%	34.1%
Cc1cn(C2CC(N(C)C)C(CO)O2)c(=O)[nH]c1=O (configuration not stated)	-28.2%	-25.8%	-18.4%	12.3%	-28.3%	-34.8%
COc1ccccc1C1OC2=C(Nc3ccc(Cl)cc3N2)C1=O (configuration not stated)	-6.5%	-17.8%	-17.5%	-7%	-23.7%	-2.95%
COc1ccc(NS(=O)c2ccccc2OC)cc1 (configuration not stated)	2.7%	4.5%	14.3%	-18.9%	8.05%	5.5%
COC1OC2COC(c3ccccc3)OC2C(OC)C1OC(=O)c1ccccc1 (configuration not stated)	-3.05%	0.85%	-14.1%	-37.6%	-2.05%	7.55%
O=C(Nc1ccc(Cl)cc1)c1ccc(Cl)cc1Cl	-11.8%	10.7%	-2.5%	-39.1%	13.7%	-0.15%
Nc1ccc(Cn2ccc(=O)[nH]c2=O)cc1	-14.4%	3.2%	0.25%	-26.9%	-11.2%	-0.8%
CC1CCCN(P(c2ccccc2)N2CCCC(C)C2)C1 (configuration not stated)	25%	4.6%	16.4%	15.4%	26%	13%
C(=N/n1nnc(-c2ccccc2)n1)/c1ccccc1	-2.4%	-10.1%	-3%	-44.1%	-5.3%	-6.05%
CC(=O)OC1CCC2(C)C(CCC3(C)C2CC=C2C4CC(C)(C)CCC4(C)CCC23C)C1(C)C (configuration not stated)	5.85%	-1%	-8.8%	-1.6%	6.05%	-5.3%
OCC(O)COCC#Cc1ccccc1 (configuration not stated)	6%	1.85%	3.1%	-60.2%	-14.6%	16.2%
CCOC(=O)CCCN	-8.45%	-3%	-6.95%	56.7%	-39.8%	-16.1%
C=CCC1(C)C(=O)CCC1=O	-18.5%	-5.8%	0.6%	-12.6%	1.15%	-4.1%
ClC1CC[N-]CC1.ClC1CC[N-]CC1.O=C(O)CC(=O)O.[Pt+2]	53.2%	55.4%	68.5%	-23.4%	23.4%	45.5%
COc1cc(/C=C/c2ccnc3ccccc23)ccc1N(C)C	4.7%	24.8%	15.6%	-32.3%	29.8%	24.7%
O=C1[C@@H](c2ccc(Cl)cc2)[C@H]2CC=C[C@H]2N1O	8.65%	-21.4%	-13.8%	15.4%	-13.4%	-2.25%

Compound	growth inhibition [1]	growth inhibition [2]	growth inhibition [3]	growth inhibition [4]	growth inhibition [5]	growth inhibition [6]
CC1CC=CCC1COB(OCC1CC=CCC1C)OCC1CC=CCC1C (configuration not stated)	22.8%	-21.5%	29.1%	23.1%	24.3%	-0.25%
CC(C)(C)c1ccc(Sc2cccc3c2C(=O)c2c(Cl)cccc2C3=O)cc1	-11.3%	-4.1%	-27.1%	-8.1%	0.55%	-0.85%
Cc1ccccc1CN	28.9%	3.05%	-10.8%	1.05%	18.3%	23.6%
COc1cc(C(=O)C[n+]2ccccc2)ccc1O	95.3% (active)	86.2% (active)	84.5% (active)	97.2% (active)	97.7% (active)	99.5% (active)
Cn1cnc([N+](=O)[O-])c1Sc1ccccc1N	-7.3%	-4.15%	0.45%	18.6%	-15.7%	-2.5%
O=c1c2c(ccc3ccccc32)oc2ccc3ccccc3c12	15%	1.45%	-5.45%	-45.1%	-7.65%	16.4%
Cc1ccc(NC(=O)CC/C(CC(=O)C(C)(C)C)=N/NC(=O)C(N)=O)cc1C	-2.75%	-9.95%	10.5%	10.6%	8.55%	5.1%
Cc1ccc([Se](=C(C(=O)c2ccccc2)C(=O)c2ccccc2)c2ccc(C)cc2)cc1	82.4% (active)	11.7%	35.7%	9.85%	4.95%	54.6%
Oc1ccc2ccc(O)cc2c1	21.4%	21.6%	10.4%	12.2%	11.8%	5.4%
CCCC(CCCC(=O)O)C(=O)O (configuration not stated)	-4%	-9.8%	0.95%	-8.2%	11.9%	6.1%
c1ccc2c(c1)ccc1c3ccccc3ccc21	14.5%	10.9%	13.6%	25.6%	24.4%	17.6%
Cc1ccc(NC(=O)Oc2ccc(Cl)cc2Cl)cc1NC(=O)Oc1ccc(Cl)cc1Cl	-20.1%	-1.15%	-13.3%	-13.1%	-3.2%	-42.7%
CN(C)c1ncnc2nc[nH]c12	-14.6%	0.7%	-6.1%	-14.4%	-2.6%	16.3%
CCC(C)OC(=S)S.[Ag] (configuration not stated)	5.25%	-7.2%	0.7%	-9.4%	-1.85%	10.7%
O=C(O)c1oc(C(=O)O)c(C(=O)O)c1C(=O)O	-15%	-38.1%	-18.6%	-28.6%	-32.1%	7.6%
COC(=O)c1sc(=O)n(-c2ccccc2)c1SCc1ccccc1	25.4%	-5.15%	60%	12.9%	30.8%	18.8%
CCCCOC(=O)C(C)OP(=O)(OC(C)C(=O)OCCCC)OC(C)C(=O)OCCCC (configuration not stated)	-19.4%	-5%	9.5%	-26.1%	-0.3%	16.2%
O=c1[nH]cnc2nn(C3OC(CO)C(O)C3O)cc12 (configuration not stated)	-20.4%	12.9%	-6.85%	-5.65%	9.25%	-18.9%
CC12CCC3C(CCC4CCCCC43C)C1CC/C2=N\O (configuration not stated)	90.2% (active)	45.6%	79.8% (active)	39.8%	85.5% (active)	96.5% (active)
COC(=O)c1ccccc1S(=O)(=O)NC(C)C	10.8%	-1.15%	16.9%	11.8%	-4.7%	25.8%
c1ccc(N=C2SC(=NNc3ccccc3)SC2=Nc2ccccc2)cc1	-21.8%	6.25%	-21.9%	-29.5%	-8.25%	-4.1%
